# Experimental data reported in PubChem BioAssay (NCATS).
# Results filed as inconclusive are left out. A call without a number means that no potency is given here. Unmarked numbers belong to inactive results. Active and inactive are the calls of the source. Calls follow the shape of the dose curve; as a rule, active = well fitted inhibition curve with a large enough effect; inconclusive = small, poorly fitted or top-dose-only effect; inactive = flat fitted curve, though single readings scatter.
# Assays:
# [1] = biological target: Calcium and integrin-binding protein 1 (Homo sapiens) (UniProt Q99828); test: Primary qHTS for Identification of Calcium Integrin Binding Protein 1 (CIB1) Competitor (AID 1508620);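 also: GST tagged CIB1 binding a fluorescein labelled alphaIIb integrin peptide tracer; top concentration of the series differs between compounds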
# Chain of Calcium and integrin-binding protein 1 (Homo sapiens) (Q99828 whole entry, looked up): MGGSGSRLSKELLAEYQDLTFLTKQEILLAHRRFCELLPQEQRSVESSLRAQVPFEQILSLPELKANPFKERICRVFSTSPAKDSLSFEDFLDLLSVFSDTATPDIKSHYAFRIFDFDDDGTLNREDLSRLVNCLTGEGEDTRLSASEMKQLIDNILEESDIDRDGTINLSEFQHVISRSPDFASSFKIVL
# Procedure, shortened: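 Fluorescence polarization competition: CIB1-GST (1 uM final) preincubated with compound 15 min at room temperature, then FITC-labeled alphaIIb peptide (100 nM final) added for another 15 min. Polarization read at Ex 480/Em 540.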
# [2] = Primary qHTS for inhibitors of nuclear receptor binding SET domain protein 2 (NSD2) in an isogenic RCH-ACV NSD2 p.E1099K mutant (9B) (AID 1645876); also: nearly all actives have a fitted effect of over 70% in size
Compound,Potency [1],Potency [2],"activity change, negative = inhibition [1]","activity change, negative = viability loss [2]"
C[C@H]1[C@@H](O)[C@H](O)C2[C@]3(C)C([C@@H](O)[C@H]4OC(=O)[C@@H]1[C@@]24C)[C@](C)(O)C=C[C@H]3O[C@@H]1O[C@H](CO)[C@@H](O)[C@H](O)[C@H]1O (stereo partly specified),inactive,inactive,–,–
CC1(C)CC[C@]2(C(=O)O)CC[C@]3(C)C(=CCC4[C@@]5(C)CC[C@H](O[C@@H]6O[C@H](C(=O)O)[C@@H](O)[C@H](O[C@@H]7O[C@H](CO)[C@H](O)[C@H](O)[C@H]7O)[C@H]6O[C@@H]6O[C@H](CO)[C@@H](O)[C@H](O)[C@H]6O)C(C)(C)C5CC[C@]43C)[C@@H]2C1 (stereo partly specified),–,–,10.7% [at 12.4 µM],-9.66% [at 4.96 µM]
C[C@]1(O)CC[C@@H]2C(C(=O)O)=CO[C@@H](O[C@@H]3O[C@H](COC(=O)/C=C/c4ccc(O)c(O)c4)[C@@H](O)[C@H](O)[C@H]3O)[C@@H]21,inactive,inactive,–,–
CC1=C2C3OC(=O)C(C)C3(O)CCC2(C)CCC1 (stereo unspecified),inactive,inactive,–,–
CC(=O)OC1CC2(C)C(CCC(C)C23Cc2c(O)cc4c(c2O3)CNC4=O)C(C)(C)C1O (stereo unspecified),inactive,inactive,–,–
C[C@H]1CCN2C[C@]34C[C@@]5(C(=O)Nc6c5ccc5c6OC=CC(C)(C)O5)C(C)(C)C3C[C@]12C(=O)N4C (stereo partly specified),inactive,inactive,–,–
Cc1ccccc1N1CCN(S(=O)(=O)C[C@]23CC[C@H](C[C@@H]2NC(=O)[C@@H](N)CCS(C)(=O)=O)C3(C)C)CC1,inactive,inactive,–,–
C/C(=C\CC[C@H](CO)[C@@H]1CC[C@]2(C)C3=C(CC[C@@]12C)[C@@]1(C)CCC(=O)C(C)(C)C1CC3)C(=O)O (stereo partly specified),inactive,inactive,–,–
